Results on 27 compounds are retold here after PubChem BioAssay AID1347084 (National Center for Advancing Translational Sciences (NCATS), 2019).

Where “and” joins values, the source holds several entries; their conditions need not be identical. Identical values can stand only once. Inconclusive results are not listed. Values without a mark were called inactive. Calls of active or inactive are those of the source. Calls come from the whole dose curve.

This assay in a line: qHTS for Inhibitors of the Functional Ribonucleoprotein Complex (vRNP) of Lymphocytic Choriomeningitis Arenaviruses (LCMV): LCMV Confirmatory Screen - GLuc reporter signal. As to conditions: LCMV minigenome vRNP, Gaussia luciferase reporter; series mostly up to 53.9 µM; activity change, negative = inhibition: at the top concentration.
For `COc1ccc(Cc2nccc3cc(OC)c(OC)cc23)cc1OC`, the Potency was 1.93 µM (active) and 3.43 µM (active).

For the compound `NC(=O)N/N=C/c1ccc([N+](=O)[O-])o1`, the Potency is 24.3 µM (active).

Consider `CCCCC/C(C=O)=C\c1ccccc1`, for which the “activity change, negative = inhibition” value is -14.3%.

With `COc1cccc(-c2ccc(NC(=O)C3=C(C(=O)O)CCC3)c(F)c2)c1`, the Potency is 3.85 µM (active).

On to `COc1cc2c(cc1OC)CC(=O)N(CCCN(C)C[C@H]1Cc3cc(OC)c(OC)cc31)CC2`, for which the “activity change, negative = inhibition” value is -0.473%.

Take `O=C1Cc2cc(CCN3CCN(c4nsc5ccccc45)CC3)c(Cl)cc2N1`: the “activity change, negative = inhibition” value was -22.9%.

Turning to `S=C(NCc1ccc2c(c1)OCO2)N1CCN(c2ncnc3c2oc2ccccc23)CC1`, the Potency is 2.22 µM (active).

`Cc1ncc([N+](=O)[O-])n1CC(C)O` (configuration not stated): the “activity change, negative = inhibition” value was 5.61%.

For the compound `CC(C)=CCC/C(C)=C/CC/C(C)=C/CC[C@]1(C)CCc2c(C)c(O)c(C)c(C)c2O1`, the activity change, negative = inhibition is -18.6% [at 6 µM].

Take `COc1ccc2c(c1OC)CN1CCc3cc4c(cc3C1C2)OCO4` (configuration not stated): the Potency was 24.3 µM (active).

With `CC(=O)[C@H]1CC[C@H]2[C@@H]3CCC4=CC(=O)CC[C@]4(C)[C@H]3CC[C@]12C`, the Potency is 24.3 µM (active).

Consider `CCOC(=O)OCC/C(SC(=O)OCC)=C(\C)N(C=O)Cc1cnc(C)nc1N`, for which the “activity change, negative = inhibition” value was -12.6%.

Regarding `CCCCCC[C@H]1C(=O)O[C@H](C)[C@H](NC(=O)c2cccc(NC=O)c2O)C(=O)O[C@@H](C)[C@@H]1OC(=O)CC(C)C`, the Potency was 0.0343 µM (active).

As for `C=C1CC[C@@H]2[C@](C)(CO)[C@H](O)CC[C@@]2(C)[C@@H]1/C=C/C1=CCOC1=O`, the Potency is 21.7 µM (active).

On to `CCN(CC)C(=O)N[C@@H]1C=C2c3cccc4[nH]cc(c34)C[C@@H]2N(C)C1`, for which the “activity change, negative = inhibition” value was -19.4%.

Turning to `CCCCC[C@H](O)/C=C/C=C/C/C=C\CCCC(=O)O`, the activity change, negative = inhibition was 4.12% [at 0.666 µM].

In the case of `COCCOC(=O)C1=C(C)NC(C)=C(C(=O)OC/C=C/c2ccccc2)C1c1cccc([N+](=O)[O-])c1` (configuration not stated), the Potency is 21.7 µM (active).

For `Fc1ccc(CNc2ncnc3ccc(F)cc23)cc1`, the Potency is 8.63 µM (active).

Consider `Cc1cccc(-c2[nH]c(C(C)(C)C)nc2-c2ccc3c(c2)OCO3)n1`, for which the Potency is 3.43 µM (active).

On to `N#CC(=C(\N)Sc1ccccc1N)/C(C#N)=C(/N)Sc1ccccc1N`, for which the Potency is 27.3 µM (active).

As for `CO/C=C(/C(=O)OC)c1ccccc1Oc1cc(Oc2ccccc2C#N)ncn1`, the Potency was 4.98 µM (active).

As for `C=C(C)[C@H]1Cc2c(ccc3c2O[C@@H]2COc4cc(OC)c(OC)cc4[C@@H]2C3=O)O1`, the Potency was 0.0544 µM (active).

Consider `CC(O)(P(=O)(O)O)P(=O)(O)O`, for which the “activity change, negative = inhibition” value is -11.6%.

For `CN1CCN(C2=Nc3cc(Cl)ccc3Nc3ccccc32)CC1`, the Potency is 30.6 µM (active).

`Oc1cc(Cl)ccc1Oc1ccc(Cl)cc1Cl`: the Potency was 22.2 µM (active).

With `C=C(C)C1Cc2c(ccc3c2OC2COc4cc(OC)c(OC)cc4C2C3=O)O1` (configuration not stated), the Potency was 0.0153 µM (active).

`Nc1ccc([N+](=O)[O-])cc1O`: the Potency was 62.7 µM (active).
